ADAM17 inh = inhibits human ADAM17; P78536; recombinant ADAM17, EDANS/DABCYL FRET peptide cleavage; inhibition, % at 6.95 µM; 0.83% of 370,000 active; AID 720648;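 active = inhibition above the mean of compounds lying between control limits plus 3 SD, set per campaign, cut at about 8.5% in these data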;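 note: 0% = DMSO-only wells as the low control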
Target sequence (P78536 215-824 limits assumed): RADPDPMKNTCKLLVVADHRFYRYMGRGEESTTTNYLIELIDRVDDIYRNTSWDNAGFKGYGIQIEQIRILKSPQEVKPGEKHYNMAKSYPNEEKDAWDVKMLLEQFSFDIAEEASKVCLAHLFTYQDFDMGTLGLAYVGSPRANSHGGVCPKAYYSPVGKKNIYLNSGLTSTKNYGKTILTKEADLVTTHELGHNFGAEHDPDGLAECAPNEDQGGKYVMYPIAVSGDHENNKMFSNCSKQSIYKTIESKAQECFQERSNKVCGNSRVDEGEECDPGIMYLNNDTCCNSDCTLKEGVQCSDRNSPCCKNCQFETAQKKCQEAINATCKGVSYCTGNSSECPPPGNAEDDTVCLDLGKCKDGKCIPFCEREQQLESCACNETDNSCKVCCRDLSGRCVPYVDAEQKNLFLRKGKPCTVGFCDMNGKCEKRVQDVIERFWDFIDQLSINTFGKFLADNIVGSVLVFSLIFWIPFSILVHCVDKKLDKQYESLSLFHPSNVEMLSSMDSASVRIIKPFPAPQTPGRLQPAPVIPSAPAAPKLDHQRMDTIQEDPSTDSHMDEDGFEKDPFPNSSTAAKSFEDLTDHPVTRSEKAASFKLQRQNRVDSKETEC
PLC-gamma1 inh = inhibitors of human phospholipase C gamma1; P19174; purified PLC-gamma1, fluorogenic substrate, fluorescence; inhibition, % at 12.2 µM; 0.84% of 370,000 active; AID 720700; in the data active = inhibition above about 9.5%
sPLA2-III inh = Inhibits HGIII-sPLA2 liposome hydrolysis, primary screen; QFRET BODIPY PC-A2 liposome hydrolysis, fluorescence; Q9NZ20; inhibition, % at 12.2 µM; 0.56% of 370,000 active;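 active = inhibition above mean plus 3 SD of compounds lying within the high and low control bounds, cut at about 19% in these data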;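 note: 0% = median of test compound wells and 100% = no enzyme DMSO wells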
PLCb3 inh = blocks human PLC-beta3 enzyme activity; Q01970; Purified PLC-beta3, fluorogenic substrate, fluorescence; inhibition, % at 12.2 µM; 0.18% of 370,000 active; AID 720704; in the data active = inhibition above about 11%;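 note: 0% = median of compound wells on plate and 100% = full blocker control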
KLK7 zymogen act = activates the human kallikrein-7 zymogen; AID 652039; P49862; 0.9% of 370,000 active; activation, % at 7 µM; purified proKLK7, EDANS-DABCYL substrate fluorescence; 100% is mature enzyme control, 0% vehicle;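 active = activation above the mean of all tested compounds plus 3 SD, computed per campaign excluding outliers beyond control limits, cut at about 13% in these data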
ADAM10 inh = ADAM10 inhibition, QFRET primary screen; O14672; recombinant ADAM10, EDANS/DABCYL FRET peptide cleavage, 3 h; inhibition, % at 7 µM; 0.62% of 370,000 active;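 active = inhibition above a per-campaign cutoff equal to the mean of compounds falling between control-based bounds plus 3 SD, cut at about 20% in these data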;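 note: 0% = DMSO wells while the 100% control is not disclosed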
sPLA2 confirm = human GIII-sPLA2 inhibition, confirmation | shares compounds with sPLA2-III inh | recombinant hGIII-sPLA2, BODIPY PC-A2 QFRET fluorescence | inhibition, % at 12.2 µM | 34% of 2,000 active | AID 743280;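 active = mean inhibition across triplicates above the hit cutoff set in the earlier primary screen, cut at about 19% in these data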;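 note: 0% = enzyme with DMSO and 100% = DMSO wells lacking enzyme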
535nm interf = counter-screen for HGIII-sPLA2 inhibitors: 535nm fluorescence interference; 8.5% of 2,000 active; AID 743282; inhibition, % at 12.2 µM; BODIPY FL product fluorescence interference, QFRET; shares compounds with sPLA2-III inh;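 active = average inhibition above the solvent-only control mean plus 3 SD, cut at about 6% in these data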;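 note: 0% = DMSO with substrate plus product and 100% = DMSO with substrate alone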
BODIPY interf DR = 535nm optical interference dose response, HGIII-sPLA2 counter-screen; shares compounds with sPLA2-III inh; BODIPY FL product fluorescence interference, cell-free; IC50, µM; 240 tested, under 10 active; AID 743455;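 active = IC50 at or below 10 µM; inactive = IC50 above 10 µM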
Active calls of the source: *; i = inactive; x = not tested or not shown. Only some compounds are listed: those with a hit (about 3.4% of all), similar ones and a draw of the others.

SMILES	ADAM17 inh	PLC-gamma1 inh	sPLA2-III inh	PLCb3 inh	KLK7 zymogen act	ADAM10 inh	sPLA2 confirm	535nm interf	others
Cc1oc2cc3oc(=O)c(CCC(=O)N(C)CC(=O)O)c(C)c3cc2c1C	-150	i	23*	i	6	-290	6	-4
CN1OC[C@@H]2CN[C@H](c3ccc(-n4ccnc4)cc3)C[C@@H]21	-6	0	1	0	0	-13	x	x
O=C(O)CCc1nn2c3ccccc3n(CCO)c2nc1=O	-77	-317	7	-315	4	-225	x	x
CN(C)c1ccc(NC(=O)c2cccc(C(=O)Nc3ccc(N(C)C)cc3)n2)cc1	3	-9	28*	-4	-1	5	36*	-11	BODIPY interf DR=>122
Cc1cc(-c2nc3ncccc3o2)ccc1NC(=S)NC(=O)c1ccco1	-258	-168	21*	-208	5	i	8	-22
Cc1ccc(CN2CCN(/N=C/c3ccc(N(C)C)cc3)CC2)cc1	1	4	21*	-1	0	2	12	-4
CN(C)Cc1c(C(C)(C)O)[nH]c2cc(C(F)(F)F)ccc12	-2	-3	4	-3	0	-14	x	x
COc1ccc(NC(=O)NCCc2ccc(Cl)cc2)cc1OC	5	1	2	4	0	-4	x	x
Cn1cc(Cl)c(C(=O)NNC(=S)NCc2ccco2)n1	-3	-10	30*	-15	0	-6	25*	6.3*
CCCCC(=O)Nc1ccc(C(=O)NNC(=S)NC(=O)c2ccccc2[N+](=O)[O-])cc1	2	2	23*	-5	-1	13	21*	-4
C[C@@H]1CCCCO[C@H](CN(C)C(=O)NC2CCCCC2)[C@@H](C)CN([C@H](C)CO)C(=O)c2cc(NC(=O)c3ccccc3)ccc2O1	-1	-1	-4	-2	0	-9	x	x
CCCCNC(=O)OCCCN1CCC2(CCC(c3ccccc3)CC2)C1=O (centres undefined)	1	-2	3	0	0	-5	x	x
O=c1cc(-c2ccccc2)[nH]n1-c1nc2ccccc2[nH]1	-66	-316	19*	-387	3	-213	14	-1
O=c1c2ccccc2[nH]c(=S)n1Cc1cccnc1	-2	-1	20*	4	0	-4	11	-5
CN(C)C(CNC(=O)c1cnc(Cl)c(Cl)c1)c1ccccc1 (centres undefined)	-11	2	21*	-7	0	2	-3	-10
O=C(NC(=S)N1CCCC1)c1cccc([N+](=O)[O-])c1	2	2	1	-3	0	7	x	x
O=C(c1cc(-c2ccc(F)cc2)nc2ccccc12)N1CCC1	-16	-30	-3	-42	0	-55	x	x
CCNC(=S)NNc1nnc(-c2ccccc2)c(-c2ccccc2)n1	1	0	24*	-5	0	7	50*	0	BODIPY interf DR=>122
CCCCN(CCCC)C(=S)NC(=O)c1ccccc1Cl	-2	8	30*	1	0	3	11	-1
Cc1c(C)n(C(=O)CSc2nncn2C)c2ccccc12	-1	7	11	2	-1	11	x	x
Cc1ccc(C2NC(=O)c3[nH]nc(-c4ccccc4)c32)cc1 (centres undefined)	0	1	-15	0	0	2	x	x
CCOc1ccc(C(=O)Nc2nncs2)cc1OCC	0	9	22*	-1	0	-3	-2	1
O=c1cc(CN2CCCC2)c2ccccc2o1	-7	0	3	-4	0	-9	x	x
CCCOc1ccc(C(=O)NNC(=S)NC(=O)c2ccccc2[N+](=O)[O-])cc1	4	0	21*	-5	0	7	31*	-4
C[C@H]1[C@@H](NC(=O)c2ccc(C(F)(F)F)cc2)CC[C@@]23CCCN2C(=O)CCC[C@@H]13	1	3	2	4	x	0	x	x
SMILES	ADAM17 inh	PLC-gamma1 inh	sPLA2-III inh	PLCb3 inh	KLK7 zymogen act	ADAM10 inh	sPLA2 confirm	535nm interf	others
Cn1c(=O)c2c(nc(-n3ccnc3)n2C)n(C)c1=O	-28	2	9	3	0	2	x	x
Cc1csc(NC(=O)c2cc3c(s2)-c2ccccc2OC3)n1	-402	i	-1	i	-602	i	x	x
CCNC(=S)NNC(=S)NCc1ccccc1	-1	2	21*	3	0	-7	39*	-3	BODIPY interf DR=>122
CSCc1cc(N(C)C)nc(SCc2ccc(Cl)c(Cl)c2)n1	5	0	21*	-6	0	7	-15	-14
CCOC(=O)c1cc2sccc2n1CC(=O)Nc1ccc(OC)cc1OC	0	-1	21*	-2	-1	-10	-25	-18
COc1cc(NC(=O)COc2cc(C)cc3oc(=O)cc(C)c23)cc(OC)c1OC	-7	-3	14	-5	1	-21	x	x
O=C(NCC1CCCN(C(=O)CN2CCCCC2)C1)c1ccccc1Cl (centres undefined)	-3	1	-4	-7	1	0	x	x
Cc1cc(C)c(S(=O)(=O)N/N=C/c2ccc3c(c2)OCO3)c(C)c1	-2	6	-3	-1	0	16	x	x
CC(OC(=O)C1=COCCO1)C(=O)Nc1ccc(Oc2ccccc2)cc1 (centres undefined)	-4	-3	-16	-3	0	-3	x	x
COc1ccc(C(NC(=O)C(C)C)c2ccc3cccnc3c2O)cc1 (centres undefined)	0	-20	23*	-35	1	9	19*	-14
CC(C)CCNC(=S)Nc1ccccc1F	0	-1	20*	-1	0	-4	9	-1
CC1(C)Oc2ccc3ccc(=O)oc3c2C(/C=N/O)=C1Cl	-17	-25	21*	-42	0	-35	8	-5
COc1cc([N+](=O)[O-])c(OC)cc1SCc1n[nH]c(=S)n1-c1ccc(C)cc1	-1	5	19*	-6	0	13	22*	5
CCOC(=O)C1CCN(C(=O)c2sccc2Cl)CC1	-3	-1	18	-7	0	3	x	x
O=C(CCC(=O)OCC(F)(F)C(F)F)Nc1ccccc1F	1	3	4	2	0	-10	x	x
O=C(CSc1nc2ccccc2[nH]1)N1CCN(C(=O)c2ccco2)CC1	-4	9	19*	3	0	1	1	-4
Cc1cc(C(=O)O)c(CSc2ncn[nH]2)o1	-3	0	21*	-1	0	1	0	-5

Assay outcomes (PubChem BioAssay)
